According to PubChem BioAssay (EPA / NIEHS):
Activity calls are given as the source filed them. Rule for the calls: active = hit-call score of the fitted dose curve at least 0.9, where 1 is the maximum; inactive = score below 0.9.

Each compound was assayed on Broad substrate specificity ATP-binding cassette transporter ABCG2 (Homo sapiens) (UniProt Q9UNQ0) (assay: LTEA_HepaRG_ABCG2: Life Technologies and Expression Analysis (LTEA) Assay for ABC Transporter (ABCG2) using HepaRG (AID 2283465)). Conditions: mRNA level, 48 h; actives raise or lower the signal.
Method: LTEA_HepaRG is a cell based, multiplexed-readout assay that uses HepaRG, a human liver cell line, with measurements taken at 48 hours after chemical dosing on a 96-well plate.LTEA_HepaRG_ABCG2 is one of 102 assay component(s) measured in the LTEA HepaRG cell culture assay. It is a marker of Steatosis/NR mediated transport.Data from the assay component LTEA_HepaRG_ABCG2 was analyzed into 1 endpoint. This assay endpoint, LTEA_HepaRG_ABCG2, was analyzed with bidirectional fitting relative to DMSO as the negative control and baseline of activity. Using a type of inducible reporter, measures of mRNA induction for gain or loss-of-signal activity can be used to understand regulation of transcription factor activity. To generalize the intended target to other relatable targets, this assay endpoint is annotated to the transporter intended target family, where the subfamily is ABC transporter.
A total of 1060 chemcials from the ToxCast library were tested in eight-point concentration-response experiments. Cell culture and cytotoxicity assays were conducted at Thermo Fisher Scientific's Custom Services facility (Madison, WI). A single lot of human HepaRG cells (Thermo Fisher Scientific, Frederick, MD) was used for the cell culture experiments. 96-well format collagen type I coated plates of human HepaRG cells were prepared using established methods. Briefly, cryopreserved HepaRG cells were thawed, plated at a density of approximately 100,000 cells/well in HepaRG Thaw, Plate, and General Purpose media (HPRG770, Thermo Fisher Scientific), and incubated for 48 hours. 0.5% DMSO was selected as vehicle control to balance the requisite need of DMSO in HepaRG cultures to maintain differentiation (for example, baseline metabolism, proportions of hepatocytes vs. cholangiocytes), while enabling further hepatic receptor pathway activation (for example, PXR and CAR) in response to chemical exposure. 48 hours after plating, the culture medium was replaced with HepaRG Serum-Free Incudtion Media. Cells were exposed to each test chemical in duplicate and maintained in CO2 incubators for another 48 hours. Chemical plates were thawed to room temperature and 200x concentrations of treatment groups were prepared. 8-point conentration-reponse curves were made with the highest exposure at 100 uM, followed by half-log dilutions, all in 0.5% DMSO. Each test plate contained variouse controls, induction positive controls (1mM phenobarbital), cytotoxicity positive controls ([…] aflatoxin B1), vehicle controls (0.5% DMSO), and total lysis controls (0.5% DMSO). Cell morphology images were taken using an Essen IncuCyte FLR automated microscope, with six 96-well plates imaged in about 24 minutes. Images were captured and exported and JPEG files. Spent culture media was transfered to black-well plates for the LDH assay, and remaining media was sorted at -80 C for later use. Cells were treated with RLT buffer and frozen until shipped for gene expression analysis. Total RNA was isolated from the cell suspension in 75 uL of Buffer RLT (Qiagen, Germantown, MD 20874) by Quintiles/Expression Analysis (Durham, NC) using a custom isolation procedure. Total RNA from each plate well was transferred to a preamplification plate. Fluidigm's 96.96 Dynamic ArrayTM (Fluidigm, Amsterdam, the Netherlands) technology was used for gene expression analyses by quantitative reverse transcription polymerase chain reaction (qRT-PCR, performed by Quintiles/Expression Analysis, Durham, NC)89. Standard TaqManTM Assays (Applied Biosystems/ThermoFisher Scientific, Foster City, CA) were used to assess the expression of 93 genes selected based on their selectivity and sensitivity to important hepatic receptors known to be modulated by environmental chemicals; importance in human hepatocyte functionality; and hepatotoxicity. […]

Chain of Broad substrate specificity ATP-binding cassette transporter ABCG2 (Homo sapiens) (Q9UNQ0 whole entry, looked up): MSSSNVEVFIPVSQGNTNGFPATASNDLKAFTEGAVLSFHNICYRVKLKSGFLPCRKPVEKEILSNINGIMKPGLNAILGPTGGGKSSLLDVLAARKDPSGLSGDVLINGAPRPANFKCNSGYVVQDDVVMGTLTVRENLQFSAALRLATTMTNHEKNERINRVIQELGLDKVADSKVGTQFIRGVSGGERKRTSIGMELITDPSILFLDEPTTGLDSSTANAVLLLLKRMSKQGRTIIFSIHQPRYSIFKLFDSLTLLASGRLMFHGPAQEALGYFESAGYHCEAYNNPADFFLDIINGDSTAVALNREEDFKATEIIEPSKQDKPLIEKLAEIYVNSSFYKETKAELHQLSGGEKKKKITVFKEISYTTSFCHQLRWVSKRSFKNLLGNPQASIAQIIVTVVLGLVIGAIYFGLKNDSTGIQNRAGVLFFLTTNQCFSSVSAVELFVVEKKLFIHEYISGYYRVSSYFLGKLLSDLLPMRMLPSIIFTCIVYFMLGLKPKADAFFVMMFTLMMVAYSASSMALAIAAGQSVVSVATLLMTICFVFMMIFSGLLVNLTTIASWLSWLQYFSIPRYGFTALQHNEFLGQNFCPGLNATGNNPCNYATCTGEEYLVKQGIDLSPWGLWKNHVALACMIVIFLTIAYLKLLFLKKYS

Row | Structure (SMILES) | outcome | AC50
1 | CCCCCCCCCCCCCCCS(=O)(=O)Oc1ccccc1 | inactive | –
2 | C=C(C)C(=O)OCCC(F)(F)C(F)(F)C(F)(F)C(F)(F)C(F)(F)C(F)(F)F | inactive | –
3 | CCCCC(CC)COC(=O)CCCCC(=O)OCc1ccccc1 (stereo not given) | inactive | –
4 | CCCCOCCO | inactive | –
5 | N#C[C@@H]1CC(F)(F)CN1C(=O)CNC1CC2CCC(C1)N2c1ncccn1 (stereo not given in full) | inactive | –
6 | O=C(OCCOCCOC(=O)c1ccccc1)c1ccccc1 | inactive | –
7 | CCc1ccc(CCOc2ccc(CC3SC(=O)NC3=O)cc2)nc1 (stereo not given) | – | 36.4 µM (active)
8 | CC(O)CO (stereo not given) | inactive | –
9 | Nc1cccc2c(N)cccc12 | inactive | –
10 | CN(C)C=O | inactive | –
11 | O=[N+]([O-])c1ccc(O)cc1 | inactive | –
12 | CCC(=C(c1ccc(O)cc1)c1ccc(OCCN(C)C)cc1)c1ccccc1 | inactive | –
13 | O=c1c(-c2ccc(O)cc2)coc2cc(O)ccc12 | inactive | –
14 | CCCCCCCCCCCCc1ccccc1S(=O)(=O)O | – | 50 µM (active)
15 | CC(C)CCCCCCOC(=O)CCCCC(=O)OCCCCCCC(C)C | inactive | –
16 | CCN(CC)CCNc1ccc(CNC=O)c2sc3ccc(OC)cc3c(=O)c12 | – | 9.65 µM (active)
17 | CN1CCN(c2ccccc2/C=C2\SCCN(c3ccc(Cl)c(Cl)c3)C2=O)CC1 | inactive | –
18 | CC(C)(C)c1cc(C(C)(C)C)c(O)c(C(C)(C)C)c1 | – | 20.9 µM (active)
19 | COCC(C)O (stereo not given) | inactive | –
20 | Cc1cc(CCN2CCN(c3nsc4ccccc34)CC2)cc2c1NC(=O)CC2(C)C | – | 32 µM (active)

Row | Structure (SMILES) | outcome | AC50
21 | OCCC(F)(F)C(F)(F)C(F)(F)C(F)(F)C(F)(F)C(F)(F)C(F)(F)C(F)(F)F | inactive | –
22 | NC(=O)N(O)[C@@H]1C=C[C@H](Oc2cccc(Oc3ccc(F)cc3)c2)C1 | – | 34.9 µM (active)
23 | Oc1cc2ccccc2c2ccccc12 | inactive | –
24 | ClC1=C(Cl)C(Cl)(Cl)C(Cl)=C1Cl | inactive | –
25 | COCC(C)OCC(C)O (stereo not given) | inactive | –
26 | COc1ccc([N+](=O)[O-])cc1N | inactive | –
27 | CCCOC(=O)c1ccc(O)cc1 | inactive | –
28 | C#C[C@]1(O)CC[C@H]2[C@@H]3CCC4=CC(=O)CC[C@@H]4[C@H]3CC[C@@]21C | – | 15.4 µM (active)
29 | COC(=O)CCCCC(=O)OC | inactive | –
30 | CC(=O)CC(C)(C)O | inactive | –
31 | CCCOc1sc(C(=O)N2CCC(c3cc(CN)ccc3F)CC2)c(C)c1Br | inactive | –
32 | CCCCCCCCOC(=O)CCCCCCCCC(=O)OCCCCCCCC | inactive | –
33 | CC(C)(C)c1ccc(O)c(C(C)(C)C)c1 | inactive | –
34 | OC1CCC(C2CCCCC2)CC1 (stereo not given) | inactive | –
35 | OC1CCCCC1 | inactive | –
36 | CC[C@H](C)[C@@H](C(=O)O)n1sc2ccccc2c1=O | inactive | –
37 | CCCCCCC(=O)O | inactive | –
38 | CCOC(=O)CC(O)(CC(=O)OCC)C(=O)OCC | inactive | –
39 | CCCCCCCCC(=O)O | inactive | –
40 | CC(C)(C)c1cccc(C(C)(C)C)c1O | inactive | –
